# Results filed as inconclusive are left out. Calls of active or inactive are those of the source. Calls follow the shape of the dose curve; as a rule, active = well fitted curve in either direction with a large enough effect (not every such curve was filed as active); inconclusive = small, poorly fitted or top-dose-only effect, or another doubt; inactive = flat fitted curve, though single readings scatter. Residues, ends and D or L forms follow the SMILES beside them. *: point of attachment. Cbz = O=C(OCc1ccccc1)*
# Biological target: Mitogen-activated protein kinase 10 (Mus musculus) (UniProt Q61831)
# Assay: JNK3 AlphaScreen Assay (AID 530);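 also: kinase came from lysate of stimulated human HepG2 cells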
# Conditions: JNK3 lysate, c-Jun phosphorylation; series mostly up to 57.1 µM; activity change, negative = inhibition: at the top concentration
# Description: NIH Chemical Genomics Center [NCGC]
# NIH Molecular Libraries Screening Centers Network [MLSCN]
# The c-jun N-terminal kinase (JNK) family are serine/threonine protein kinases that phosphorylate c-jun, a component of the transcription factor […] (AP-1). JNK kinases are members of the mitogen-activated protein kinase family including the extracellular regulated kinases and p38 kinases. Three JNK genes (JNK 1, 2, and 3) have been identified in humans so far. JNK1 and JNK2 have a broad distribution and JNK3 is primarily found in neuronal tissues and cardiac myocytes.
# JNK3 has been under consideration as a target for the treatment of neurodegenerative disorders. […] JNK pathway is also involved in pathological process in a mouse model of Parkinson's disease (Xia et al., 2001).
# Given these potential tissue distributions and links to neuroprotection, JNK3 inhibitors should provide useful investigational tools to study the role of this kinase in several diseases including, arthritis, stroke, myocardial infarction, ischemic injury and Parkinson's disease.
# A homogeneous AlphaScreen is developed to measure the activity of JNK3. AlphaScreen is a two bead-based proximity-dependent chemical energy transfer luminescent assay platform. The phosphorylation of a biotinylated c-jun substrate by JNK3 can be detected with an antibody raised against phosphorylated c-jun. This process brings streptavidin donor beads and Protein-A acceptor beads to within a proximity range of <200 nm, and subsequently lead a chemical luminescent reaction upon exciting donor beads with 680 nm laser excitation light. Inhibition of JNK3 activity by small molecules and subsequent decrease in the antibody binding to biotinylated c-jun could attenuate or abolish this chemical luminescent reaction.
# Yang DD, Kuan CY, Whitmarsh AJ, Rincon M, Zheng TS, Davis RJ, Rakic P and Flavell RA (1997) Absence of excitotoxicity-induced apoptosis in the hippocampus of mice lacking the Jnk3 gene. Nature 389:865-870. [PMID: 9349820]
# Herdegen T, Claret FX, Kallunki T, Martin-Villalba A, Winter C, Hunter T, and Karin M (1998) Lasting N-terminal phosphorylation of c-Jun and activation of c-Jun N-terminal kinases after neuronal injury. J.Neurosci. 18:5124-5135. [PMID: 9651196]
# Xia XG, Harding T, Weller M, Bieneman A, Uney JB and Schulz JB (2001) Gene transfer of the JNK interacting protein-1 protects dopaminergic neurons in the MPTP model of Parkinson's disease. Proc.Natl.Acad.Sci.U.S.A. 98:10433-10438.
# NCGC Assay Protocol Summary:
# GST-cJun (1-79) (Stratagene, La Jolla CA, #205145) was biotnylated by PerkinElmer (PerkinElmer-BioSignalInc. Montreal, Canada) and was detectable by the streptavidin Donor beads. Anti-(phospho)cJun (Ser73) antibody was from UpState (Charlottesvilles, VA, #06-659). JNK3-containing lysates were generated from HepG2 cells and pre-activated by interleukin1-beta and tumor necrosis factor alpha. All reagents were stored at -20 C before using. Phosphorylated biotinylated-GST-cJun was recognized by Anti-(phospho)cJun (Ser73) antibody and this process brings acceptor and donor beads together. Therefore JNK3 phosphorylation of cJun can be measured by Alpha reading by EnVision (PerkinElmer, Boston, MA).
# The composition of kinase buffer was (in mM) 20 tris- HCl (pH 7.6) 10 MgCl2, 1 DTT, and 0.1 Na3VO4 and 0.01% Tween-20. Beads were diluted in detection buffer containing (in mM) 20 tris-HCl (pH 7.7), 20 NaCl and 80 EDTA and 0.3% BSA. The assay was performed at room temperature. All compounds were screened as titrations from 0.6 nM to 46 uM final concentration. The assay was performed in 1536-well format (white solid bottom and untreated) as follows:
# Sequence,Parameter,Value,Description
# 1,Reagent,3 uL,Biotin-GST-cJun, Anti-(phospho)cJun and pre-activated JNK3-containing lysates
# 2,Compound,23 nL,Final concentration was 0.6nM to 46uM
# 3,Time,15 minutes,Room Temperature
# 4,Reagent,1 uL,ATP final concentration 10uM
# 6,Reagent,0.5 uL,2ng/well bead mixture
# […]
# % is scaled to controls: 0 for no effect and ±100 for the full control effect.
Structure (SMILES),outcome,"activity change, negative = inhibition"
CC(=O)NNC(=O)N1Cc2ccccc2Oc2ccc(Cl)cc21,inactive,–
NC(=O)c1ccccc1,inactive,–
COc1ccccc1N1CCN(CCCNc2c(C)c(=O)n(C)c(=O)n2C)CC1,–,-14.5% (inactive)
O=c1[nH]c(=S)[nH]c(-c2ccccc2)c1Cc1c(O)ccc2ccccc12,–,0.827% [at 11.4 µM] (inactive)
CCCCCCCCCCCCCCSCC(=O)O,–,-6.53% (inactive)
N[C@@H](CS(=O)O)C(=O)O,–,-16.4% (inactive)
Cn1c(=O)[nH]c2ncn(C)c2c1=O,–,4.95% (inactive)
Oc1ccc(Cn2cc[nH]c2=S)cc1,–,3.26% (inactive)
C#CCn1c(=O)c2c(ncn2C)n(C)c1=O,–,5.19% (inactive)
O=C(O)C1CCNCC1,–,6.99% (inactive)
NS(=O)(=O)c1cccc2c1c([N+](=O)[O-])cc1nc(O)c(O)nc12,–,-17.9% (inactive)
N#C/C(=C\c1ccc(O)c(O)c1)C(=O)NCCc1ccccc1,–,-13.6% (inactive)
Nc1nc2[nH]c(=O)cnc2c(=O)[nH]1,–,-5.78% (inactive)
CC(=O)C(C)=O,inactive,–
NC[C@@H]1O[C@H](c2ccccc2)Cc2c1ccc(O)c2O,–,-67.1% (inactive)
NCCS(=O)O,–,-1.87% (inactive)
C[N+](C)(C)CC=O,–,7.93% (inactive)
NCCNS(=O)(=O)c1cccc2c(Cl)cccc12,–,10.2% (inactive)
COc1ccc(-c2ccc(N)[n+](CCCC(=O)O)n2)cc1,inactive,–
O=c1[nH]ccc2c(O)cccc12,–,41.1% (inactive)

Structure (SMILES),outcome,"activity change, negative = inhibition"
CC(C)(CO)Cc1cc(C(C)(C)C)c(O)c(C(C)(C)C)c1,inactive,–
Nn1nnc2ccccc21,–,4.31% (inactive)
N=C(N)SCCN,inactive,–
C/C(=C\c1ccc(C(=O)O)cc1)c1ccc2c(c1)C(C)(C)CCC2(C)C,inactive,–
CNC(=O)c1cc2c(cn1)[nH]c1ccccc12,inactive,–
N[C@H](C(=O)O)c1cc(O)cc(O)c1,inactive,–
CC(C)NC[C@H](O)COc1ccc(CC(N)=O)cc1,inactive,–
O=C(O)c1ccccc1Nc1cccc(OCc2ccc3ccccc3n2)c1,inactive,–
O=c1onc2n1-c1cc(Br)ccc1OC2,–,-15.2% (inactive)
CC(C)[C@H](NC(=O)OCc1ccccc1)C(=O)N[C@H](C=O)Cc1ccccc1 (Cbz-Val-Phe-aldehyde),–,18.4% (inactive)
COc1ccc2c(c1)c(CC(=O)O)c(C)n2C(=O)c1ccccc1,–,5.71% (inactive)
Cc1nc(N=Nc2ccc(C(=O)O)cc2)c(COP(=O)(O)O)c(C=O)c1O,–,-12.3% (inactive)
CN1CCN(c2nc3cc(C(F)(F)F)ccc3n3cccc23)CC1,–,7.25% (inactive)
O=C(OCCN1CCOCC1)C1(c2ccccc2)CCCCC1,–,-25.8% (inactive)
CN(C)CCCc1cc(C(=O)Nc2ccc(-c3ccncc3)cc2)ccc1O,–,-10.4% (inactive)
NC1(C(=O)O)CCCCC1,–,-6.54% (inactive)
O=c1onc2cnc3ccccc3n12,inactive,–
CCn1c(=O)[nH]c2cc(Cl)c(Cl)cc21,inactive,–
CCCCOC(=O)NS(=O)(=O)c1sc(CC(C)C)cc1-c1ccc(Cn2c(CC)nc3c(C)cc(C)nc32)cc1,–,-0.81% (inactive)
N=C(N)c1ccc(N)cc1,–,13.6% (inactive)
